# Screening results from PubChem.
# Sm TGR inh = blocks Schistosoma mansoni thioredoxin glutathione reductase; Q962Y6; purified TGR, DTNB reduction, TNB absorbance 405 nm; Potency, µM (series often up to 114 µM), inactives show at the highest dose activity change, negative = inhibition, actives largely listed as inhibitors; hit rate 3% among 360,000; note: potency is the fitted concentration of half-maximal effect; % is set by controls: 0 for no effect and ±100 for the full control effect; nearly all actives have a fitted effect of over 60% in size
#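 Kinetic colorimetric format: TGR-catalysed, NADPH-driven DTNB reduction monitored via TNB absorbance. Enzyme dispensed at 20 nM; compound exposure 15 min at room temperature before reaction start.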
# LmPK inh = inhibitors of Leishmania mexicana pyruvate kinase | Q27686 | purified LmPK, Kinase-Glo ATP luminescence, 1 h | Potency, µM (series often up to 57.5 µM), without a hit: at the top dose activity change, negative = inhibition, actives largely listed as inhibitors | hit rate 0.37% among 290,000 | AID 1721; note: potency is the fitted concentration of half-maximal effect; % is set by controls: 0 for no effect and ±100 for the full control effect
#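 In 50 mM imidazole pH 7.2 with 7 mM MgCl2, LmPK (0.1 nM) turned over PEP (0.5 mM) and ADP (0.1 mM) for 1 h at room temperature. Luciferase read-out of ATP.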
# CHX counter = affects cycloheximide protein synthesis inhibition readout, counter-screen; cell reporter, cycloheximide protein synthesis inhibition counterscreen; max response, %; hit rate 12% among 300,000; AID 2314; in the data active = max response mostly above about 13%, no sharp cut-off; inactive = mostly below about 14%; note: read at 38.3 µM for the half of the compounds with a filed dose; 0% is about no effect
# Giardia FBPA inh = Giardia lamblia aldolase inhibition; A8B2U2; purified Giardia FBPA; Potency, µM (series often up to 59.6 µM), inactives show at the highest dose activity, negative = inhibition, most hits filed as inhibitors; hit rate 0.71% among 290,000; AID 2451; note: potency is the fitted concentration of half-maximal effect; % is set by controls: 0 for no effect and ±100 for the full control effect; nearly all actives have a fitted effect of over 55% in size
# Target sequence (A8B2U2 whole entry, looked up): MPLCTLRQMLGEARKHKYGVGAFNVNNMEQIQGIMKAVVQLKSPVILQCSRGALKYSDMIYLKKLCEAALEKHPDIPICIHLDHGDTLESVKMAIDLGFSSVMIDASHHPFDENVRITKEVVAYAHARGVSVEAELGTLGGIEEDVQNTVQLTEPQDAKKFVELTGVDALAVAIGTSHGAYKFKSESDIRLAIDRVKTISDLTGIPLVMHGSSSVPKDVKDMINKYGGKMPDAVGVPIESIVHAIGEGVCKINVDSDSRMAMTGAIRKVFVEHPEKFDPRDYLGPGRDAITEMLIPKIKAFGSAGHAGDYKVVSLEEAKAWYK
#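 Giardia FBPA (40 nM reagent) was preincubated 10 min at RT with compound (up to 57.5 uM final), then substrate plus GAPDH/TPI/NAD/arsenate coupling system with diaphorase/resazurin was added; resorufin fluorescence (525/598 nm) was read after 20 min.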
# Shiga inhibitor = inhibitors of Shiga toxin in Vero cells | Vero cells, Shiga toxin protein synthesis inhibition reporter | inhibition, % at 38.7 µM | AID 2315 | hit rate 9.2% among 290,000; in the data active = inhibition mostly above about 28%, no sharp cut-off; inactive = mostly below about 43%; note: 0% is about no effect
# Tb PYK inh = blocks Trypanosoma brucei pyruvate kinase | Q57TT1 | TbPYK enzyme, Kinase-Glo Plus ATP luminescence, 45 min | Potency, µM (titrated, usually from 76.8 µM), for inactives: at the highest dose activity, negative = inhibition, most hits filed as inhibitors | hit rate 0.12% among 410,000 | AID 624173; note: potency is the fitted concentration of half-maximal effect; % is set by controls: 0 for no effect and ±100 for the full control effect; nearly all actives have a fitted effect of over 50% in size
#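 Luminescence from Kinase-Glo Plus, added after a 45-minute room-temperature reaction, served as the end-point read-out. The enzyme and substrate were preincubated with compound before ADP (130 uM final) initiated turnover. Concentration-effect curves came from normalized qHTS data.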
# Starred values were filed as active, the others as inactive; ? = inconclusive; . = no result shown; [ ] = remark or other dose. This is one part of a sample in which hits are shown more often than they occur. Unless noted, calls come from the whole dose curve; as a rule, active = well fitted curve in the direction sought with a large enough effect; inconclusive = small, poorly fitted or top-dose-only effect, or another doubt; inactive = no such curve, though single readings can be large; an effect the other way counts as inactive or inconclusive.
SMILES,Sm TGR inh,LmPK inh,CHX counter,Giardia FBPA inh,Shiga inhibitor,Tb PYK inh
O=C(NCc1ccccc1)c1cccc(COc2ccccc2Cl)c1,7%,3%,61*,-1%,120*,6%
O=C(Nc1ncc2c(n1)CC(c1ccco1)CC2=O)c1ccccc1 (configuration not stated),-33%,-3%,12,-1%,47,4%
Cc1ccc(NC(=O)C2CCCN2S(=O)(=O)c2ccc(-c3ccc(=O)[nH]n3)s2)c(C)c1 (configuration not stated),-28%,0%,15,-2%,-9,-3%
COc1ccc(OCCSc2ncccn2)cc1,-2%,-20%,46*,1%,113*,-6%
Cc1cc(/C=N/NC(=O)c2cccs2)c(C)n1-c1cnccn1,-4%,0%,48*,-9%,59*,-2%
Cc1cccc(-c2nc3c4ccccc4n(CC(=O)Nc4cccc(F)c4)c(=O)n3n2)c1,9%,.,.,.,.,1%
CC(=O)SCC(=O)N=c1sc2cc(F)ccc2n1C,5%,0%,-2,4%,2,1%
Cc1c(C(=O)N(C)C)sc2c1c(=O)n(-c1ccc(Cl)c(Cl)c1)c(=O)n2Cc1ccc(F)cc1,5%,.,.,.,.,-5%
Cc1cc(C(=O)COc2ccc(-c3nnco3)cc2)c(C)n1Cc1ccccc1,?,0%,17*,-5%,21,-7%
Cc1cc2nc(-c3ccc(SCC(=O)N4CCc5ccccc54)nc3)[nH]c2cc1C,0%,-15%,43*,-4%,36,-4%
O=c1c2cc(NC(=S)NC3CCCC3)ccc2nc2n1CCCCC2,?,3%,30*,-1%,38,6%
COC(=O)C1C=C2c3cccc4[nH]cc(c34)CC2N(C)C1 (configuration not stated),10µM*,-1%,6,?,-4,.
O=C(CC1SC(=O)N(c2ccccc2)C1=O)Nc1ccc(Cl)cc1 (configuration not stated),4µM*,3%,14*,-9%,46,-6%
O=c1[nH]c(COc2ccc(Br)cc2Cl)nc2ccccc12,2%,1%,37*,.,104*,0%
Cc1ccc(C)c(OCc2cc(C(=O)N3CCN(C(=O)c4ccco4)CC3)no2)c1,-21%,-6%,42*,.,78*,-1%
O=C(Nc1cccc(F)c1)c1ccc2snnc2c1,1%,.,.,.,.,-4%
COc1ccc(Nc2oc(/C=C/c3cc(OC)c(OC)c(OC)c3)nc2C#N)cc1,-2%,.,.,.,.,-3%
Cn1nccc1C(=O)Nc1cc(Cl)ccc1Cl,.,.,.,.,.,1%
Cc1cc(Br)c(NC(=O)COC(=O)CC2CC3CCC2C3)c(Br)c1 (configuration not stated),.,.,.,.,.,4%
COC(=O)c1c(NC(=O)C2CCC2)sc(C(=O)N(C)C)c1C,3%,3%,-1,0%,-7,1%
CCCCN(C(=O)C1CCN(C(=O)c2ccccc2C)CC1)c1c(N)n(CC(C)C)c(=O)[nH]c1=O,.,.,.,.,.,-7%
Cc1ccc(C)c(OCCC(=O)OCC(=O)NC(=O)NC2CCCC2)c1,6%,.,.,.,.,2%
O=C(Nc1cccc(Cl)c1)c1ccc2c(c1)OCCO2,5%,-19%,32*,0%,60*,-9%
COc1ccccc1C(=O)Nc1ccc2c(c1)nc(CN1CCCCC1)n2C,-18%,0%,18,-11%,36,7%
CCc1nonc1NC(=O)c1oc2c(C)c(C)ccc2c1C,2%,1%,2,0%,3,1%
SMILES,Sm TGR inh,LmPK inh,CHX counter,Giardia FBPA inh,Shiga inhibitor,Tb PYK inh
N#Cc1cccc(NC(=O)C2CCN(c3ncccn3)CC2)c1,4%,.,.,.,.,4%
Oc1c(Br)cc(/C=N/Nc2nncc3ccccc23)cc1Br,-31%,0%,30*,?,67,-3%
Cc1c(F)c(N2CCNC(C)C2)cc2c1c(=O)c(C(=O)O)cn2C1CC1 (configuration not stated),.,.,.,.,.,-8%
Cn1nccc1C(=O)Nc1ccc2c(c1)OCO2,-14%,-26%,28*,.,107*,-17%
O=C(CCS(=O)(=O)c1ccc(F)cc1)N1CCN(c2ccccc2)CC1,-4%,.,.,.,.,0%
CC(C)Cn1cc(C(=O)N2CCN(c3cccc(Cl)c3)CC2)c2c3ccccc3n(C)c2c1=O,-2%,.,.,.,.,-5%
O=C(CCc1ccccc1)c1nnc(-c2ccccc2)o1,14%,14%,30*,-4%,42,2%
CC1CCN(C(=O)COC(=O)Cc2ccc(Br)cc2)CC1,7%,-3%,35*,0%,-4,-9%
Cc1nc2sccn2c(=O)c1S(=O)(=O)Nc1cc(C(F)(F)F)ccc1Cl,0%,.,.,.,.,1%
Cc1cc(C)c(NC(=O)c2c(C)oc3c2C2=NCCN2C=N3)c(C)c1,-5%,.,.,.,.,-2%
COc1ccc(C2=NC(C)(C)N(CC(=O)Nc3cccc(C)c3)C2=O)cc1,10%,.,.,.,.,3%
CCCOC(=O)Nc1nc(-c2ccc(C)cc2)c(C)s1,7%,-3%,27*,11%,65*,-6%
Cc1ccc(Cl)cc1NC(=O)C(=O)NCC(c1cccnc1)N1CCc2ccccc21 (configuration not stated),-5%,.,.,.,.,-2%
COc1cccc(CNC(=O)Cc2ccc(NC(=O)N3CCSc4ncccc43)cc2)c1OC,7%,.,.,.,.,-19%[15.4 µM]
O=C(NC(=S)Nc1ccccc1Cl)c1csnn1,22µM*,0%,38*,-11%,42*,4%
Nc1ccc(C2=Nc3cccc4cccc(c34)N2)cc1,?,-28%,8,20%,7,-2%
O=C(NCc1ccccc1)c1cc(C2CCCCN2C(=O)OCCF)on1 (configuration not stated),.,.,.,.,.,1%
O=S(=O)(NCC(c1cccs1)S(=O)(=O)c1ccccc1)c1ccccc1 (configuration not stated),0.32µM*,.,.,.,.,3%
CCOC(=O)N1C(COCc2ccccc2)C=CCS1(=O)=O (configuration not stated),.,.,78*,0%,181*,.
Cc1nnc(CN(C)C(=O)CC2C(=O)NCCN2Cc2ccccc2C)o1 (configuration not stated),28µM*,-2%,1,3%,-8,-1%
